Experimental data from PubChem BioAssay (NCATS).
Values joined by “and” are separate entries in the source; they are usually repeats but may differ in a detail not shown here. Equal entries are not always repeated. Records with an inconclusive call do not appear. Active and inactive are the calls of the source. Unless noted, the call rests on the fitted dose curve.

What was measured:
[1] = molecular target: Estrogen receptor (Homo sapiens) (UniProt P03372); test: qHTS assay for small molecule antagonists of estrogen receptor alpha signaling (AID 588513; active means well fitted curve in the direction sought with a large enough effect in the signal ratio, with a control signal flat, not every such curve was filed as active; the % refers to the signal ratio; further: on the % scale 0 is the no-effect control and ±100 the full control effect)
Summary of the method: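 Cells were plated at 5000/well and incubated 4 h at 37 C. Compounds were added as 1:2 dilution series, duplicates. 17-beta-estradiol (0.5nM final) was added for 18 h before CCF4 detection.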

[2] = molecular target: Estrogen receptor (Homo sapiens) (UniProt P03372); test: qHTS assay for small molecule agonists of estrogen receptor alpha signaling (AID 588514);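 further: 0% = vehicle only and 100% = reference agonist; nearly all actives have a fitted effect of over 70% in size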
Summary of the method: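 Efficacy is expressed against 20 nM 17-beta-estradiol (100%) and DMSO basal (0%); EC50 from Hill equation. Assay: beta-lactamase reporter in ER-alpha-UAS-bla HEK 293 cells, 18 h compound incubation, CCF4 detection.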

[3] = molecular target: Peroxisome proliferator-activated receptor delta (Homo sapiens) (UniProt Q03181); test: qHTS assay for small molecule agonists of peroxisome proliferator-activated receptor delta signaling (AID 588534);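 further: 0% = DMSO basal wells and 100% = positive control agonist at 10 µM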
Summary of the method: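 Agonist-mode qHTS; reporter cells, 5 hrs 37 C pre-incubation; compound titration, 18 hrs 37 C; CCF4 dye, 2 hrs RT; fluorescence read. EC50/efficacy via Hill fit.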

[4] = molecular target: Peroxisome proliferator-activated receptor gamma (Homo sapiens) (UniProt P37231); test: qHTS assay for small molecule agonists of peroxisome proliferator-activated receptor gamma signaling (AID 588536; active means well fitted curve in the direction sought with a large enough effect in the signal ratio, with a control signal flat, not every such curve was filed as active; the % refers to the signal ratio;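 further: 0% = DMSO basal wells and 100% = rosiglitazone at 2 µM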)
Summary of the method: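 This is an agonist-mode beta-lactamase reporter assay in HEK293 PPAR-gamma-UAS-bla cells with 1% charcoal/dextran FBS. Compound titrations ran 16 h at 37 C before CCF4 detection. EC50 and efficacy are Hill fits scaled to 2 uM rosiglitazone (100%) and DMSO basal.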

[5] = molecular target: Vitamin D3 receptor (Homo sapiens) (UniProt P11473); test: qHTS assay for small molecule antagonists of vitamin D receptor signaling (AID 588541);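 further: receptor activated by calcitriol during compound treatment; series mostly up to about 77 µM; on the % scale 0 is the no-effect control and ±100 the full control effect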
Summary of the method: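 VDR-UAS-bla HEK293T cells in 2% charcoal-stripped FBS were stimulated with 1-alpha,25-dihydroxyvitamin D3 (3 nM final) plus compound for 16 h at 37 C. The beta-lactamase CCF4 readout was normalized to 50 nM agonist and DMSO, and Hill fits gave IC50.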

[6] = molecular target: Thyroid hormone receptor beta (Homo sapiens) (UniProt P10828); test: qHTS assay for small molecule agonists of thyroid hormone receptor beta signaling (AID 588545);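 further: 0% = DMSO only and 100% = 10 nM T3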
Summary of the method: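 Compounds were tested as agonists in TR-UAS-bla-GripTite HEK 293 cells. After 18 hrs at 37 C, CCF4 substrate was added and fluorescence read after 2 hrs at room temperature.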

[7] = qHTS assay for small molecule antagonists of retinoid X receptor alpha signaling (AID 588546; active means well fitted inhibition curve with a large enough effect in the signal ratio, with a control signal flat, not every such curve was filed as active; the % refers to the signal ratio;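 further: cells stimulated with 9-cis-retinoic acid as agonist; on the % scale 0 is the no-effect control and ±100 the full control effect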); conditions: HEK293T RXRa-UAS-bla, beta-lactamase ratio, antagonist mode; measured here: W530 green channel, cytotoxicity proxy
Summary of the method: (§1)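 Beta-lactamase reporter inhibition, read as CCF4 fluorescence ratio (ex 405, em 460/530 nm) after 2 h at RT. HEK293T UAS-bla cells, 2500/well, were stimulated with 9-cis-RA at 500 or 100 nM final alongside test compound for 18 h at 37 C.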

[8] = molecular target: Retinoic acid receptor RXR-alpha (Homo sapiens) (UniProt P19793); test: as above; conditions: HEK293T RXRa-UAS-bla, beta-lactamase ratio, antagonist mode
Summary of the method: as §1

[9] = qHTS assay for small molecule activators of the p53 signaling pathway (AID 651743; active means well fitted activation curve with a large enough effect in the signal ratio, not every such curve was filed as active; the % refers to the signal ratio; further: series mostly up to about 92 µM; % of control where 0% means no effect); conditions: HCT-116 p53RE-bla, beta-lactamase FRET ratio, 16 h; activation: stronger effect = higher value
Summary of the method: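 Following 16 hours of compound exposure at 37 C, HCT-116 cells bearing the p53RE-bla reporter were loaded with LiveBLAzer B/G FRET substrate for 2 hours at room temperature and fluorescence intensity was recorded.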

[10] = qHTS assay for small molecule activators of the nuclear factor-kappa B (NF-kB) signaling pathway (AID 651749; active means well fitted activation curve with a large enough effect in the signal ratio; the % refers to the signal ratio; further: series mostly up to about 77 µM; % of control where 0% means no effect); conditions: NF-kB-bla ME-180 cells, beta-lactamase FRET ratio, 16 h; activation: stronger effect = higher value
Summary of the method: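 In this qHTS format, compounds acting as activators increase NF-kB-driven beta-lactamase in ME-180 cells, measured as disrupted FRET after 16 hr exposure at 37C and 5% CO2.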

[11] = qHTS assay for environmental chemicals that activate the Aryl hydrocarbon Receptor (AhR) signaling pathway (AID 651777; active means well fitted curve in the direction sought with a large enough effect; an effect the other way counts as inactive or inconclusive; further: % of control where 0% means no effect; nearly all actives have a fitted effect of over 15% in size); conditions: 1A2-DRE human hepatoma cells, luciferase, 24 h; activation: stronger effect = higher value
Summary of the method: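 Concentration–response screening used 1,200 1A2-DRE cells per well, 24 hr compound exposure (37 C, 5% CO2), and One-Glo luminescence as the AhR-driven CYP1A2 reporter signal.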

[12] = molecular target: Peroxisome proliferator-activated receptor alpha (Homo sapiens) (UniProt Q07869); test: qHTS assay for small molecule agonists of the peroxisome proliferator-activated receptor alpha (PPARalpha) signaling pathway (AID 651778; active means well fitted curve in the direction sought with a large enough effect; an effect the other way counts as inactive or inconclusive; further: % of control where 0% means no effect); conditions: PathHunter PPARalpha complementation, chemiluminescence, 6 h; max response: stronger effect = higher value
Summary of the method: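 Enzyme-fragment complementation assay in which ligand-bound PPARalpha translocates and forms an active enzyme that generates chemiluminescence. Cells were plated overnight, exposed to compound for 6 hr at 37 C, and then given detection reagent for 60 min at room temperature.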

[13] = qHTS assay for small molecule agonists of the antioxidant response element (ARE) signaling pathway measured by Nrf2-dependant transcriptional activity (AID 720636; active means well fitted curve in the direction sought with a large enough effect in the repeat runs; an effect the other way counts as inactive or inconclusive;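 further: HepG2 cells with an ARE-driven luciferase reporter; % of control where 0% means no effect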)
Summary of the method: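 Attachment 6 hr at 37 C, then compound versus DMSO vehicle for 16 hr in ARE-luc HepG2 cells (1% dialyzed FBS); luminescence recorded 30 min after ONE-Glo addition at room temperature.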

[14] = qHTS assay for small molecule agonists of the antioxidant response element (ARE) signaling pathway measured by Nrf2-dependant transcriptional activity - cell viability counter screen (AID 720653; active means well fitted curve in the direction sought with a large enough effect in the repeat runs; an effect the other way counts as inactive or inconclusive; further: on the % scale 0 is the no-effect control and ±100 the full control effect); conditions: ARE-bla HepG2 viability, CellTiter-Glo ATP luminescence, 16 h; max response: stronger effect = lower value
Summary of the method: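 ARE-bla HepG2 cells treated with compounds for 16 h at 37C; this counter screen measures viability as intracellular ATP by CellTiter-Glo luminescence after 30 min at room temperature.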

[15] = qHTS assay for cell viability of HEK293 cells (AID 743288; active means well fitted curve in the direction sought with a large enough effect; an effect the other way counts as inactive or inconclusive; further: on the % scale 0 is the no-effect control and ±100 the full control effect; nearly all actives have a fitted effect of over 50% in size); conditions: ATP luminescence (CellTiter-Glo), 18 h; max response: stronger effect = lower value
Summary of the method: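 Quantitative high-throughput screen: compounds were pinned onto parental HEK293 cells (2,000 per well) after a minimum 5 h settling at 37 C, incubated 18 h at 37 C, and intracellular ATP measured by luciferase luminescence.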

[16] = qHTS assay for cell viability of the p53RE-bla HCT-116 cell line (AID 743292; active means well fitted curve in the direction sought with a large enough effect; an effect the other way counts as inactive or inconclusive; further: on the % scale 0 is the no-effect control and ±100 the full control effect; nearly all actives have a fitted effect of over 55% in size)
Summary of the method: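 Compound-exposed HCT-116 (p53RE-bla) cells, 4,000 per well, were kept 16 h at 37 C following a 5 h preincubation. Cell number was estimated from total ATP by CellTiter-Glo luminescence read after 30 min at room temperature.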

[17] = molecular target: Nuclear receptor subfamily 1 group I member 2 (Rattus norvegicus) (UniProt Q9R1A7); test: qHTS assay for small molecule activators of the rat pregnane X receptor (rPXR) signaling pathway (AID 651751; call rule not given here; further: 0% is about no effect); conditions: rPXR reporter cells, luciferase (One-Glo), 24 h
[18] = molecular target: Glucocorticoid receptor (Homo sapiens) (UniProt P04150); test: qHTS assay for small molecule agonists of glucocorticoid receptor signaling (AID 588532; active means well fitted curve in the direction sought with a large enough effect in the signal ratio, with a control signal flat; the % refers to the signal ratio;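 further: 100% = dexamethasone at 0.1 µM and 0% = DMSO only wells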); conditions: HeLa MMTV-bla, beta-lactamase ratio, agonist, 18 h; activation: stronger effect = higher value, percent of dexamethasone control, DMSO zero
Summary of the method: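 MMTV-bla HeLa beta-lactamase reporter cells in 1% charcoal/dextran FBS medium, compounds up to 92 uM for 18 h at 37 C, CCF4 readout; normalized to 0.1 uM dexamethasone (100%), EC50 and efficacy from Hill fits.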

[19] = molecular target: Vitamin D3 receptor (Homo sapiens) (UniProt P11473); test: qHTS assay for small molecule agonists of vitamin D receptor signaling (AID 588543);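 further: 0% = DMSO basal and 100% = reference agonist control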
Summary of the method: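 qHTS in agonist mode: compound titrations stimulate a VDR-driven β-lactamase reporter in HEK293T cells over 16 h at 37 °C. Response normalized to 50 nM 1α,25-dihydroxyvitamin D3 = 100%, DMSO = 0%; Hill fitting gives EC50 and maximal response.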

[20] = molecular target: Retinoic acid receptor RXR-alpha (Homo sapiens) (UniProt P19793); test: qHTS assay for small molecule agonists of retinoid X receptor alpha signaling (AID 588544);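 further: 0% = DMSO basal wells and 100% = reference agonist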

Chain of Nuclear receptor subfamily 1 group I member 2 (Rattus norvegicus) (Q9R1A7 whole entry, looked up): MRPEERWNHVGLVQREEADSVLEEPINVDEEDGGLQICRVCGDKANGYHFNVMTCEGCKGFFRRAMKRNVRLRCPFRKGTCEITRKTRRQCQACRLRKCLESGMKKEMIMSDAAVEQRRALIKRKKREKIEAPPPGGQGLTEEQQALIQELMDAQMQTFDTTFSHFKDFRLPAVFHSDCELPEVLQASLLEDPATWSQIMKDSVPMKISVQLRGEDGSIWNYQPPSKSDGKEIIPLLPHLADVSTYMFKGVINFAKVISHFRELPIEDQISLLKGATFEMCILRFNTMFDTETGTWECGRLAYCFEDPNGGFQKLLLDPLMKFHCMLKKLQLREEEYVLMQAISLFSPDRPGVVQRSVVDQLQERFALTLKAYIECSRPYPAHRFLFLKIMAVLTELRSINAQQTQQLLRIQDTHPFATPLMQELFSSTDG
Chain of Peroxisome proliferator-activated receptor delta (Homo sapiens) (Q03181 whole entry, looked up): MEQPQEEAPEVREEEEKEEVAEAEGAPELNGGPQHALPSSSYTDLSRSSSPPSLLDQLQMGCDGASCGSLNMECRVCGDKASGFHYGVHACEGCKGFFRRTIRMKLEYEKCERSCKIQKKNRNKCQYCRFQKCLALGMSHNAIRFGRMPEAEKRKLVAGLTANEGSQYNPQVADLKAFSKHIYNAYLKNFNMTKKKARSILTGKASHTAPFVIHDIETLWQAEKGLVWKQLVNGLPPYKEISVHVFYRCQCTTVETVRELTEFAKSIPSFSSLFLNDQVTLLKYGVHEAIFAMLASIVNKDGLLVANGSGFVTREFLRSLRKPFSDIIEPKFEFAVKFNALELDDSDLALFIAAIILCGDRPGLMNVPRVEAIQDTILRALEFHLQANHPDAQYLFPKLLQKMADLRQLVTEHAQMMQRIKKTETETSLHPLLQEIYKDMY
Chain of Thyroid hormone receptor beta (Homo sapiens) (P10828 whole entry, looked up): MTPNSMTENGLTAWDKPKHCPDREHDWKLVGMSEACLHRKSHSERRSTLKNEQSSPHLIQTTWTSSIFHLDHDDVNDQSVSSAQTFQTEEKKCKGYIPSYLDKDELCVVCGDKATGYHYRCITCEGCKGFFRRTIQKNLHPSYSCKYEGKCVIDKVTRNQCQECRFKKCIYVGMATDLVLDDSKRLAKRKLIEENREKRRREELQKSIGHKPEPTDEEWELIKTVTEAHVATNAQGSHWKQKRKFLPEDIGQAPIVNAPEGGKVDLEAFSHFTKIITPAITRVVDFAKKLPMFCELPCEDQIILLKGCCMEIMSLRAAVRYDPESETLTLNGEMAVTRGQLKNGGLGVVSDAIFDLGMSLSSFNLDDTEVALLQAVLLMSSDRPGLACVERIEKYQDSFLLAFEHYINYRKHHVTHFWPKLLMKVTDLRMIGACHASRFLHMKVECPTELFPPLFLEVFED
Chain of Peroxisome proliferator-activated receptor gamma (Homo sapiens) (P37231 whole entry, looked up): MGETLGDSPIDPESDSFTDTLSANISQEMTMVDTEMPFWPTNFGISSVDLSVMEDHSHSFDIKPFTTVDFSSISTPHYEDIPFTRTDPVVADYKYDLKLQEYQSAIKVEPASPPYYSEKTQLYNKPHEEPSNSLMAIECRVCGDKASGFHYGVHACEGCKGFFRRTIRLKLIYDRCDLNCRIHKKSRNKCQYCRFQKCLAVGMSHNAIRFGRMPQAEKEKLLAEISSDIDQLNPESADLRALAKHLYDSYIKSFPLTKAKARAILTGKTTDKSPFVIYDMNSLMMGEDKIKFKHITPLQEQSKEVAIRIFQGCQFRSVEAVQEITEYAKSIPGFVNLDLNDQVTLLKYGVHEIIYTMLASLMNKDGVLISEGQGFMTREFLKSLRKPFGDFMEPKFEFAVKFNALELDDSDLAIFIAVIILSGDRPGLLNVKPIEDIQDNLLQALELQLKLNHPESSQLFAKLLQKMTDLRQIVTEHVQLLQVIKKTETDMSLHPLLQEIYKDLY
Chain of Vitamin D3 receptor (Homo sapiens) (P11473 whole entry, looked up): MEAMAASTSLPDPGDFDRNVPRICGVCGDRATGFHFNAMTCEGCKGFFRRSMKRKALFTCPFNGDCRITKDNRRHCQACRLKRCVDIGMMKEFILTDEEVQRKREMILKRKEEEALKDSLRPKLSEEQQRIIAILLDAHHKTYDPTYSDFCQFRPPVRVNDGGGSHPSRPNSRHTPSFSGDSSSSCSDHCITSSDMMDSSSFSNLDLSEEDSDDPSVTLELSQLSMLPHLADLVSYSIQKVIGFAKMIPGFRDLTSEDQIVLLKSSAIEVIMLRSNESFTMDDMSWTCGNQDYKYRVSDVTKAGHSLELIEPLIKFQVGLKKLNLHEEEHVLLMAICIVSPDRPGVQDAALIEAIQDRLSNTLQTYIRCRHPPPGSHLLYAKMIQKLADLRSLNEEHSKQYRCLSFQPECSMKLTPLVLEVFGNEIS
Chain of Estrogen receptor (Homo sapiens) (P03372 whole entry, looked up): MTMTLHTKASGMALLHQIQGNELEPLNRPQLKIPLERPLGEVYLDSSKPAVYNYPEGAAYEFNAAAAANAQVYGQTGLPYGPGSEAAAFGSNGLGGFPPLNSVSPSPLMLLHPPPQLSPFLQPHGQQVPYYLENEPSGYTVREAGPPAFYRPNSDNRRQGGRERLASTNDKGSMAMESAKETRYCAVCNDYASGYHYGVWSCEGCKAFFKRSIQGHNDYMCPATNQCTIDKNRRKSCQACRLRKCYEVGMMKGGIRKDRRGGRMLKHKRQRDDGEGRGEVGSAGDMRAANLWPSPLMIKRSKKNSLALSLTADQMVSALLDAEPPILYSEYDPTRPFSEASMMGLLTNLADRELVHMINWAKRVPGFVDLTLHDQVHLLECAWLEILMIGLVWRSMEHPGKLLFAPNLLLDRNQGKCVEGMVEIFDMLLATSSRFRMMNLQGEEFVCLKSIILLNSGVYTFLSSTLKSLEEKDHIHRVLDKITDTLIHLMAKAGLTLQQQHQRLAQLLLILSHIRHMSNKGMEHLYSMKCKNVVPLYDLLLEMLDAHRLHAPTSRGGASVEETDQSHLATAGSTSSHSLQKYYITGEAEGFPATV
Chain of Retinoic acid receptor RXR-alpha (Homo sapiens) (P19793 whole entry, looked up): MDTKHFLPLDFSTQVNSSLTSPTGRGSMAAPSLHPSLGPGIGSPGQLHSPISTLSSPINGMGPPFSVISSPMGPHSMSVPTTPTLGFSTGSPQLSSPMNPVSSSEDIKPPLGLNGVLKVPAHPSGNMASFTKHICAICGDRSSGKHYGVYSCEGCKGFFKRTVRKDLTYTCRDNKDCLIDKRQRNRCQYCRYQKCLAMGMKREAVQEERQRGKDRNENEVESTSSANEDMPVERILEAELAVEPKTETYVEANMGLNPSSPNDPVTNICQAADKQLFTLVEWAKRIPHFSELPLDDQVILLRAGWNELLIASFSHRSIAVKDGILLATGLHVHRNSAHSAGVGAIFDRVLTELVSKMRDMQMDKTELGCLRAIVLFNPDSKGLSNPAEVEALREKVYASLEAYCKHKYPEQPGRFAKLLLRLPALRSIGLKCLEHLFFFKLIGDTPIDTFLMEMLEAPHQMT
Chain of Glucocorticoid receptor (Homo sapiens) (P04150 whole entry, looked up): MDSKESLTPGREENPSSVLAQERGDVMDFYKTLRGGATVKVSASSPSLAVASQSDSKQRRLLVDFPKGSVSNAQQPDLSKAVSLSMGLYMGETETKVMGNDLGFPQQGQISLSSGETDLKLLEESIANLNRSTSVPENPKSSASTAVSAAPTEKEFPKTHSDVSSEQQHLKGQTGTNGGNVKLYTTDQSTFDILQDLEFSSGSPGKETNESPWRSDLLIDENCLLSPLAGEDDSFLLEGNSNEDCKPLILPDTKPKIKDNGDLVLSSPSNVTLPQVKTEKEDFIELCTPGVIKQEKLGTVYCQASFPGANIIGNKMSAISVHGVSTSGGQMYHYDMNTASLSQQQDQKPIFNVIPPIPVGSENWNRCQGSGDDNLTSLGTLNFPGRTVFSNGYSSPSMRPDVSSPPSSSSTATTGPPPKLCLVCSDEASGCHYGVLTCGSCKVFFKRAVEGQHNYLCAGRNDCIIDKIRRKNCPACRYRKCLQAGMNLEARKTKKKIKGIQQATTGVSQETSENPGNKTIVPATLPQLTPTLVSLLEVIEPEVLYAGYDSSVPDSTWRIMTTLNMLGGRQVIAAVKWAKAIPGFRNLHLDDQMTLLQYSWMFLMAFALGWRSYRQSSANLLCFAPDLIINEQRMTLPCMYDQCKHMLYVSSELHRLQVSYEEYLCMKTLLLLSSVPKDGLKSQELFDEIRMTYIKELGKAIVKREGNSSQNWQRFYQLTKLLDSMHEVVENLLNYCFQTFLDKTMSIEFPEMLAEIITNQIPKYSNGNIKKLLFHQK
Chain of Peroxisome proliferator-activated receptor alpha (Homo sapiens) (Q07869 whole entry, looked up, the tested form may be a part): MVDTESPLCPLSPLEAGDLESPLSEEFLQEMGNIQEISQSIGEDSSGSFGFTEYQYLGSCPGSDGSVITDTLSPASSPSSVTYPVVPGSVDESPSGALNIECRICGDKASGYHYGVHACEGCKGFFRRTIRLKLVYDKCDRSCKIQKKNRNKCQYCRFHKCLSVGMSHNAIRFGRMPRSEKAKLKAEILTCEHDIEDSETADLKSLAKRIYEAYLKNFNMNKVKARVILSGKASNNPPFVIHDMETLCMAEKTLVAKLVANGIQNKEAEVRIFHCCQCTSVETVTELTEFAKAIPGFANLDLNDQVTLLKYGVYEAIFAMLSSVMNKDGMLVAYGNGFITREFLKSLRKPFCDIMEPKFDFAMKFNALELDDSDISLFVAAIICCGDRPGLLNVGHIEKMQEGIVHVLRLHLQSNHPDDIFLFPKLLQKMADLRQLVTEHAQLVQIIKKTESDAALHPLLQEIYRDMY

O=P(O)(O)CCCl
-6.38%: max response [7]
inactive: Potency [1] | Potency [2] | outcome [3] | Potency [4] | Potency [5] | Potency [6] | max response [8] 5.61% | activation [9] -3.48% and 2.67% | activation [10] 1.25% and -0.207% | activation [11] -0.0383% and -0.0843% | max response [12] 0.775% and -1.46% | Potency [13] | max response [14] -26.8% and 3.51% | max response [15] -9.79% and -10.1% | Potency [16] | max response [17] -9.16% and -4.17%

COP(=S)(OC)Oc1ccc([N+](=O)[O-])c(C)c1
-7.02%: max response [7]
inactive: Potency [1] | Potency [2] | activation [18] -13.6% | outcome [3] | Potency [4] | Potency [5] | outcome [19] | Potency [20] | Potency [6] | max response [8] -30.1% | activation [9] -5.64% | activation [11] 2.78% | max response [12] -4.6% | Potency [13] | max response [14] -3.17% | max response [15] -7.08% | Potency [16] | max response [17] -1.75%

Clc1ccc(C(Cl)(Cl)Cl)cc1
inactive: Potency [1] | Potency [2] | activation [18] 0.824% | Potency [4] | Potency [20] | Potency [6] | max response [8] -3.2% | activation [9] -4.01% | activation [11] 0.701% | max response [12] -0.649% | max response [15] -0.236% | Potency [16] | max response [17] 2.13%
-19.4%: max response [7]

CC(C)(c1ccccc1)c1cc(-n2nc3ccccc3n2)c(O)c(C(C)(C)c2ccccc2)c1
-10.8%: max response [7]
inactive: Potency [1] | Potency [2] | activation [18] -6.85% | outcome [3] | Potency [4] | Potency [5] | outcome [19] | Potency [20] | Potency [6] | max response [8] 0.796% | activation [9] -0.652% | activation [10] 0.903% | activation [11] -0.0851% | max response [12] -0.734% | Potency [13] | max response [14] 4.77% | max response [15] -7.76% | Potency [16] | max response [17] 2.09%

CCCCC(CC)CO[N+](=O)[O-] (stereo not drawn)
-8.14%: max response [7]
inactive: Potency [1] | Potency [2] | activation [18] -6.71% | outcome [3] | Potency [4] | Potency [5] | outcome [19] | Potency [20] | Potency [6] | max response [8] 3.31% | activation [9] -4.18% | activation [11] 2.43% | max response [12] -0.348% | Potency [13] | max response [14] -12.3% | max response [15] 3.43% | Potency [16] | max response [17] 1.62%

Cc1c(COC(=O)C2C(/C=C(\Cl)C(F)(F)F)C2(C)C)cccc1-c1ccccc1 (stereo not drawn)
1.28%: max response [7]
inactive: Potency [1] | Potency [2] | outcome [3] | Potency [4] | outcome [19] | Potency [6] | max response [8] -11.6% | activation [9] 2.17% | activation [10] 1.42% | activation [11] -0.984% | max response [12] -0.35% | Potency [13] | max response [14] -14.6% | max response [15] -17.7%

Clc1ccc([C@]2(Cn3cncn3)C[C@@H](Br)CO2)c(Cl)c1
inactive: Potency [1] | Potency [2] | activation [18] 7.46% and -5.85% | outcome [3] | Potency [4] | Potency [5] | outcome [19] | Potency [6] | max response [8] -12.9% and -9.53% | activation [9] -0.258% and -3.95% | activation [10] -2.1% and -2.03% | activation [11] 3.17% and 2.53% | max response [12] -0.572% and -0.644% | Potency [13] | max response [14] -16.1% and 0.925% | max response [15] -21.9% and -13.3% | Potency [16]
-15.6% and -7.06%: max response [7]

CC1CCCCC1NC(=O)Nc1ccccc1 (stereo not drawn)
inactive: Potency [1] | Potency [2] | activation [18] -3.51% | outcome [3] | Potency [5] | max response [8] -9.04% | activation [9] 0.836% | activation [10] -4.02% | activation [11] 6.72% | max response [12] -0.607% | max response [14] -4.51% | max response [15] -11.4% | Potency [16]
-4.7%: max response [7]

CCN(CC)C(=O)C(C)Oc1cccc2ccccc12 (stereo not drawn)
-20.3%: max response [7]
inactive: Potency [1] | Potency [2] | outcome [3] | Potency [4] | Potency [20] | Potency [6] | max response [8] -6.13% | activation [9] -0.234% | activation [11] 1.45% | max response [12] 0.442% | Potency [13] | max response [14] -4.78% | max response [15] -1.61% | Potency [16]

CN(C)P(=O)(N(C)C)N(C)C
inactive: Potency [1] | Potency [2] | outcome [3] | Potency [4] | outcome [19] | Potency [20] | Potency [6] | max response [8] -0.0212% | activation [9] -2.55% | activation [11] 0.845% | max response [12] 0.0783% | Potency [13] | max response [14] -5.07% | max response [15] 0.472% | Potency [16] | max response [17] -0.946%
-10.5%: max response [7]
